Source: PubChem BioAssay (National Center for Advancing Translational Sciences (NCATS))
KB-V1 cytotox = KB-V1 MDR subline cytotoxicity; AID 1347076; KB-V1 MDR cells viability, CellTiter-Glo, 72 h; Potency, µM (highest dose often 46.1 µM), actives largely listed as cytotoxic; actives 3.4% (n = 400,000); also: % is scaled to controls: 0 for no effect and ±100 for the full control effect; nearly all actives have a fitted effect of over 60% in size
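KB-V1 cells (P-gp-expressing MDR subline of KB-3-1) in phenol-red-free DMEM with 10% FBS were exposed to library compounds over a concentration series for 72 h at 37 degrees C. Viability read by CellTiter-Glo luminescence; concentration-effect curves fitted after normalization.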
HT1080 IDH1KD tx = toxicity to HT-1080 IDH1 knockdown cells (counter line). HT-1080 IDH1 knockdown viability, ATP luminescence, 48 h. Potency, µM (doses to about 46.1 µM), inactives show top-dose activity, negative = toxicity, actives largely listed as cytotoxic. actives 2% (n = 360,000). AID 686971;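 also: 0% = DMSO wells and -100% = cell-free medium wells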
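HT-1080-IDH1KD cells (IDH1 knocked down), 750/well in RPMI with 5% FBS, treated with compound 48 h at 37 degrees C. Viability by CellTiter-Glo luminescence, normalised to DMSO and no-cell wells; concentration-response curves classed.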
SW480 rereplic = inducers of DNA re-replication in SW480 colon cancer cells. SW480 DNA re-replication, Hoechst DNA content imaging, 48 h. Potency, µM (top dose mostly 46.1 µM), inactives show at the highest dose re-replication activation, most hits filed as activators. actives 1.8% (n = 340,000); also: % of control where 0% means no effect; nearly all actives have a fitted effect of over 55% in size
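Hoechst fluorescence of nuclei (405 nm excitation, 500-530 nm emission) measured by plate-scanning imager after 48 hr compound exposure at 37 C; re-replication scored as increased number of nuclei with elevated intensity.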
KB-3-1 cytotox = kills parental KB-3-1 adenocarcinoma cells | KB-3-1 viability, CellTiter-Glo ATP luminescence, 72 h | Potency, µM (top dose mostly 46.1 µM), hits mostly cytotoxic | actives 1.4% (n = 400,000) | AID 1347075; also: % is scaled to controls: 0 for no effect and ±100 for the full control effect; nearly all actives have a fitted effect of over 60% in size
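Cells are dispensed, compounds pinned in, plates held at 37 °C for 72 h, then CellTiter-Glo is added and luminescence read after 10 minutes. Cell line: parental KB-3-1 in phenol-red-free DMEM, 10% FBS.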
HT1080NT lethal = kills 2HG-producing HT-1080-NT fibrosarcoma cells; HT-1080-NT fibrosarcoma viability, CellTiter-Glo ATP luminescence, 48 h; Potency, µM (highest dose often 46.1 µM), for the others: at the highest dose activity, negative = less viability, hits mostly cytotoxic; actives 1.6% (n = 360,000); AID 686970;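 also: NT is the 2HG producing partner of a matched IDH1 knockdown line; 0% = DMSO-treated cells and -100% = media-only wells without cells; nearly all actives have a fitted effect of over 55% in size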
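A 48-hour cytotoxicity screen used HT-1080-NT cells plated 2 hours before compound delivery. ATP-based CellTiter-Glo luminescence measured viability, normalized to DMSO and no-cell controls.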
MCF10A rereplic = induces DNA re-replication in MCF 10a normal breast cells. actives 2.9% (n = 350,000). Potency, µM (titrated, usually from 46.1 µM), for inactives: at the top dose activity, positive = re-replication, hits mostly activators. AID 624296. MCF 10A DNA re-replication, Hoechst nuclear intensity, 48 h; also: % of control where 0% means no effect; nearly all actives have a fitted effect of over 50% in size
Numbers without * were called inactive. Hits are enriched below; roughly 7.9% of the tested compounds scored in any of these assays. Calls follow the shape of the dose curve; as a rule, active = well fitted curve in the direction sought with a large enough effect; inconclusive = small, poorly fitted or top-dose-only effect, or another doubt; inactive = no such curve, though single readings can be large; an effect the other way counts as inactive or inconclusive. Potency is read from the fitted curve at half-maximal effect.

`Clc1ccc(CN2CCC(c3ccccc3)CC2)cc1` gave KB-V1 cytotox inactive, HT1080 IDH1KD tx -2%, SW480 rereplic 0%, KB-3-1 cytotox inactive, HT1080NT lethal -1% and MCF10A rereplic 18%.
`Cc1ccc2c(c1)N(CC(=O)N(Cc1ccc3c(c1)OCO3)CC1CCCO1)C(=O)C(C)O2` (stereo not given) gave KB-V1 cytotox 8.2µM*, HT1080 IDH1KD tx -8%, SW480 rereplic 0%, KB-3-1 cytotox inactive, HT1080NT lethal -2% and MCF10A rereplic 1%.
For Cc1ccc(C(C)(C)C)cc1S(=O)(=O)N1CCC(C(=O)N2CCN(c3ccc(O)cc3)CC2)CC1 the results were KB-V1 cytotox 15µM*, HT1080 IDH1KD tx -21%, SW480 rereplic 10%, KB-3-1 cytotox inconclusive, HT1080NT lethal -8% and MCF10A rereplic inconclusive.
CCOC(=O)c1ccc(N2CCCCC2)c(NS(=O)(=O)c2cccc(C(F)(F)F)c2)c1 was read as KB-V1 cytotox inconclusive, HT1080 IDH1KD tx 5%, SW480 rereplic -26%, KB-3-1 cytotox inactive, HT1080NT lethal -4% and MCF10A rereplic 1%.
Screening CCCc1nc2ccc(Cl)cn2c1Cc1ccccc1OC returned KB-V1 cytotox inactive, HT1080 IDH1KD tx inconclusive, KB-3-1 cytotox inconclusive and HT1080NT lethal inconclusive.
Cc1ccc(-c2nc(N/N=C/c3ccncc3)c3ccccc3n2)cc1 was read as KB-V1 cytotox 23µM*, HT1080 IDH1KD tx 10µM*, SW480 rereplic 4%, KB-3-1 cytotox inconclusive, HT1080NT lethal 11µM* and MCF10A rereplic 3%.
CC(=O)Nc1ccc2cc3ccc(NC(C)=O)cc3nc2c1 was read as KB-V1 cytotox inactive, HT1080 IDH1KD tx inconclusive, SW480 rereplic -4%, KB-3-1 cytotox 23µM*, HT1080NT lethal inconclusive and MCF10A rereplic -8%.
CCOC(=O)c1sc(=N)n(-c2ccc(OC)cc2)c1C was read as KB-V1 cytotox inactive, HT1080 IDH1KD tx -2%, SW480 rereplic 2%, KB-3-1 cytotox inactive, HT1080NT lethal 0% and MCF10A rereplic 12%.
Screening COc1cccc2cc(-c3nnc(SCC(=O)Nc4ccc(NC(C)=O)cc4)n3C)oc12 returned KB-V1 cytotox inactive, HT1080 IDH1KD tx -19%, SW480 rereplic -5%, KB-3-1 cytotox inconclusive, HT1080NT lethal -24% and MCF10A rereplic -21%.
Screening CCOC(=O)c1c(/N=C/N(C)C)sc(/C=N/Nc2ccccc2)c1-c1ccc(Cl)cc1 returned KB-V1 cytotox inactive, HT1080 IDH1KD tx -4%, SW480 rereplic inconclusive, KB-3-1 cytotox inactive, HT1080NT lethal -1% and MCF10A rereplic 21µM*.
`CC[N+](C)(C)c1ccc(/C=C/c2ccc3ccccc3n2)cc1` gave KB-V1 cytotox inactive and KB-3-1 cytotox 2.9µM*.
`COc1ccccc1/C=C/C(=O)c1c2c(c(C)[nH]c1=O)CCCC2` gave KB-V1 cytotox inconclusive, HT1080 IDH1KD tx inconclusive, SW480 rereplic inconclusive, KB-3-1 cytotox inactive, HT1080NT lethal 4.5µM* and MCF10A rereplic inconclusive.
Screening Cc1ccccc1Cn1nc(C)c(NC(=O)C2(C)CC2(Cl)Cl)c1C (stereo not given) returned KB-V1 cytotox inconclusive, HT1080 IDH1KD tx 1%, SW480 rereplic 18µM*, KB-3-1 cytotox inactive, HT1080NT lethal 1% and MCF10A rereplic 7%.
For CCOC(=O)[C@@H]1[C@H]2COc3cc(OC)ccc3[C@H]2N2C(=O)N(c3ccc(F)cc3)C(=O)[C@@]12C the results were KB-V1 cytotox inactive, HT1080 IDH1KD tx 21%, SW480 rereplic -10%, KB-3-1 cytotox inactive, HT1080NT lethal 14% and MCF10A rereplic 7%.
Screening CCCCOCCCNC(=O)C1CCCCC1 returned KB-V1 cytotox inactive, HT1080 IDH1KD tx -9%, SW480 rereplic inconclusive, KB-3-1 cytotox inactive, HT1080NT lethal 14% and MCF10A rereplic 12µM*.
